Only some compounds are listed: those with a hit (about 3.2% of all), similar ones and a draw of the others.
TMEM16A inh – TMEM16A chloride channel inhibitors, primary screen, cell-based, HTS; normalized B-score (activity score, 25-100; higher = stronger inhibition) at 10 µM; 1.2% of 310,000 active; HEK293 TMEM16A/YFP iodide influx fluorescence, ionomycin;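 active = ratio plate-corrected score three or more library SD toward inhibition, starting fluorescence score within five deviations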;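 note: score derived from kinetic fluorescence span divided by baseline fluorescence per well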
Target sequence (Q8BHY3 whole entry, looked up): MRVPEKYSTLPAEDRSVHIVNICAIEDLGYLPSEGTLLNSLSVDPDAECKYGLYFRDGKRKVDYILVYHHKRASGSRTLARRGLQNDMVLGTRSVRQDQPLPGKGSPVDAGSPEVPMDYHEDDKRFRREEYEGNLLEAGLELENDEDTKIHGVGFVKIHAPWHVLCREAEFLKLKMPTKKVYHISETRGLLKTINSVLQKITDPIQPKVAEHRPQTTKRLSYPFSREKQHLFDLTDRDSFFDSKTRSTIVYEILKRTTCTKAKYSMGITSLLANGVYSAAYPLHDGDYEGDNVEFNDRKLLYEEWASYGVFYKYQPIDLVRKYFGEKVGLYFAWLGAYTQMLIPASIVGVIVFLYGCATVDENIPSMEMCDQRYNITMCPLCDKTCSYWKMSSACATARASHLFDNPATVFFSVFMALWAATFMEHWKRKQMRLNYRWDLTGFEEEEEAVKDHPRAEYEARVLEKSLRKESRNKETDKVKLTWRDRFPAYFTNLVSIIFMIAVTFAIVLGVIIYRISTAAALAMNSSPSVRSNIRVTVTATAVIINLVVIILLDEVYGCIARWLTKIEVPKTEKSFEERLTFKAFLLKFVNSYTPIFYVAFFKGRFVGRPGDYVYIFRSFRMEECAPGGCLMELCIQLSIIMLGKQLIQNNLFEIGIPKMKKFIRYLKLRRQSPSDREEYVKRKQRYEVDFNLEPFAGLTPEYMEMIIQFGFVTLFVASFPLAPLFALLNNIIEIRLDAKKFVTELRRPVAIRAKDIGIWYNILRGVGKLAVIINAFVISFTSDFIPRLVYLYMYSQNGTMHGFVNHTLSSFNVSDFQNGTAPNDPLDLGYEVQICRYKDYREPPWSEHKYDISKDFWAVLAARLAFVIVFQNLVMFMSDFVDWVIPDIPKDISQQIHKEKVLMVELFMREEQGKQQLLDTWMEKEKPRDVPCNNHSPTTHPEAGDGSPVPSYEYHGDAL
CHT block – inhibitors of human choline transporter CHT; B-score at 10 µM; High affinity choline transporter 1 (Homo sapiens), Q9GZV3; 0.86% of 310,000 active; CHT-expressing cells, membrane potential dye, choline response; active compounds read low; AID 488975, 2010;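 active = B-score over 3 SD under the library average, and starting fluorescence ratio not unusually high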;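 note: choline stimulus applied at its EC90 after an EC20 pre-addition; B-score computed on integrated fluorescence ratio after choline addition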
HDAC3 inh – HDAC3 deacetylase inhibitors, primary screen, biochemical, fluorescence, cell-free homogeneous | Histone deacetylase 3 (Homo sapiens), O15379 | recombinant HDAC3, fluorogenic peptide/trypsin coupled | inhibition, % at 8.3 µM | 0.15% of 320,000 active; in the data active = inhibition above about 26%, passing the limit was not always enough; inconclusive = no clear call, values can overlap the other calls
CHT allo act – CHT positive allosteric modulators, primary screen, cell-based, membrane potential dye, choline EC20. High affinity choline transporter 1 (Homo sapiens), Q9GZV3. CHT-expressing cells; active compounds read high; LV-AA mutant CHT in HEK293 cells. B-score at 10 µM. 0.49% of 310,000 active;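 active = initial fluorescence not abnormally high and integrated response B-score, plate-corrected, over 3 SD above library mean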
TMEM16A act – TMEM16A chloride channel activators or potentiators, primary screen, cell-based, HTS; B-score at 10 µM; HEK293 TMEM16A/YFP-H148Q/I152L, iodide quench fluorescence; active compounds read low; Anoctamin-1 (Mus musculus), Q8BHY3; 0.3% of 340,000 active;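 active = fluorescence-ratio B-score plate-corrected deviation score at least 3 library SD below zero, with starting fluorescence score within 5 deviations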;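 note: channel opened by trigger with iodide after compound preincubation; score built on the fluorescence ratio of max minus min over baseline; more negative score means more quench and so TMEM16A activation or potentiation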
PHOSPHO1 block – PubChem AID 1565. inhibition, % at 13.3 µM. Phosphoethanolamine/phosphocholine phosphatase (Homo sapiens), Q8TCT1. 1.1% of 290,000 active. recombinant PHOSPHO1, absorbance phosphatase assay; in the data active = inhibition above about 60%
CHT activ conf – CHT activators, confirmation, cell-based, membrane potential dye, duplicate; activation, % at 10 µM; CHT-expressing cells, membrane potential dye fluorescence (FDSS); % of choline EC20–EC90 response window; HEK293 expressing CHT LV-AA mutant; choline added at its EC20; 91% of 2,500 active; shares compounds with CHT allo act;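 active = primary screen active, with duplicate mean activation above negative control mean plus 3 SD, cut at about 11% in these data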
HEK293 MP dye – membrane potential response in parental HEK293 cells, counter-screen for CHT activator project, cell-based, membrane potential dye. shares compounds with CHT allo act. ratio readout change at 10 µM, hits read low. AID 623908, 2012. 62% of 2,500 active. membrane potential dye fluorescence (FDSS); measured after EC20 choline addition;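 active = duplicate-averaged ratio beyond 3 SD from buffer wells, up or down, though filed actives are nearly all decreases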
* = called active by the depositor; i = inactive; u = inconclusive; x = no result shown.

SMILES	TMEM16A inh	CHT block	HDAC3 inh	CHT allo act	TMEM16A act	PHOSPHO1 block	CHT activ conf	HEK293 MP dye
COc1ccc(C[C@H]2CN3C(=NC[C@@H]3Cc3ccccc3)N2CCNC(=O)CCC2CCCCC2)cc1	i	i	10	9.6*	i	18	20*	i
COc1ccc(S(=O)(=O)Nc2nc3ccccc3s2)cc1OC	i	i	-8	i	i	8	x	x
COc1ccc(C(CCNCc2ccccc2)c2ccc(F)cc2)cc1 (centres undefined)	i	i	5	i	i	-6	x	x
CN1CCN(c2nc3ccccn3c(=O)c2C=O)CC1	i	i	1	6.3*	i	30	48*	-45*
Cc1ccc(SCc2cc(=O)n3[nH]cnc3n2)cc1	i	i	6	i	i	0	x	x
CCOc1ccc(Br)cc1S(=O)(=O)N1CCC(C(N)=O)CC1	i	i	-5	i	i	-11	x	x
COc1ccc(/C(O)=C/C(=O)C(=O)NNC(=O)c2ccccc2)cc1	i	i	2	i	i	26	x	x
O=C(c1ccco1)N1CCN(C(=O)C(c2ccccc2)c2ccccc2)CC1	i	i	13	i	i	10	x	x
O=[N+]([O-])c1ccc(N2CCN(c3ccccc3F)CC2)c(S(=O)(=O)N2CCOCC2)c1	i	i	13	6.2*	i	-2	34*	i
NC(N)=Nc1nc(-c2ccccc2)c2ccccc2n1	i	i	-11	8.1*	i	-13	24*	-52*
CCc1ccc(-c2csc3[n+]2CCN3C(C)=O)cc1	i	i	1	i	i	45	41*	i
CC(=O)c1ccc(OCC(O)CN2CCC(C)CC2)cc1 (centres undefined)	i	i	-1	i	i	-2	x	x
Nc1nc(SCC(=O)Nc2ccccc2)[nH]c(=O)c1-c1ccccc1	i	i	4	i	i	-2	x	x
N#Cc1c(N)oc(-c2ccco2)c1-c1ccco1	i	i	-4	8.2*	i	26	10*	i
Cc1cc2nc3ccc(N(C)C)cc3nc2cc1N	i	i	9	i	i	x	30*	-24*
COc1ccc(/C=N/N=C2/NC(=O)CC(C(=O)O)S2)cc1 (centres undefined)	i	i	6	i	i	11	x	x
N#Cc1cc([N+](=O)[O-])ccc1NCCCn1ccnc1	i	i	2	7.3*	i	23	62*	-59*
CCC(C)[C@H](NC(=O)CCn1nnc2ccccc2c1=O)C(=O)O (some centres undefined)	i	i	8	i	i	-11	x	x
Cc1cc2nc(C)n(CCCN)c2cc1C	i	i	8	8.4*	i	60*	69*	-73*
O=C(NCc1cccnc1)c1nc(-c2ccc(C(F)(F)F)cc2)no1	i	i	3	i	i	32	x	x
C(=N\Nc1ccc2nncn2n1)/c1ccccn1	i	i	3	i	i	52	24*	-54*
CCCC12CN(C(=O)c3ccc([N+](=O)[O-])cc3)CC(C)(CN(C(=O)c3ccc([N+](=O)[O-])cc3)C1)C2=O	i	i	0	i	i	23	45*	i
Cn1c(=O)c(C(=O)NNC(=O)c2cccc(Cl)c2)c(O)c2ccccc21	i	i	-1	i	i	-37	x	x
CC(C)CCn1c(NCCN(C)C)nc2c1c(=O)[nH]c(=O)n2C	i	i	-12	i	i	-12	26*	-41*
Cc1ccc(S(=O)(=O)/N=C2/NC(=O)/C(=C\c3cc(Br)cc(Br)c3O)S2)cc1	i	i	11	i	i	3	x	x
SMILES	TMEM16A inh	CHT block	HDAC3 inh	CHT allo act	TMEM16A act	PHOSPHO1 block	CHT activ conf	HEK293 MP dye
Cc1c(NC(=O)COC(=O)Cn2cc(C(F)(F)F)ccc2=O)cccc1[N+](=O)[O-]	x	x	1	x	i	x	x	x
COc1ccc(/C=C/C(=O)NCCCc2ccccc2)cc1	i	i	-1	6.6*	i	1	38*	i
Cc1cccc(Cn2c(SCCN3CCCCC3)nc3c2c(=O)[nH]c(=O)n3C)c1	i	i	x	9*	i	-1	61*	-62*
CC1(C)CN(c2ccc(F)cc2)C1=O	i	i	-2	i	i	28	x	x
O=C(COC(=O)c1ccc(Br)cc1)NCCN1C(=O)CSC1=O	i	i	1	i	i	33	x	x
Cc1[nH]c2ccccc2c1/C=N/Nc1ccc([N+](=O)[O-])cc1	i	i	7	i	i	-7	17*	i
O=C(N1CCCCC1)C1(c2ccccc2)CCCCC1	i	i	-5	i	i	29	x	x
CCOC(=O)c1cnc2ccc(C)cc2c1N(C)Cc1ccccc1	i	i	-1	i	i	6	28*	i
Cc1nnc(Nc2ccc3c(c2)ncn3C)c2ccccc12	i	i	0	i	i	11	33*	-47*
COc1ccc(OC(=O)c2cccc(S(=O)(=O)N3CCCC3)c2)cc1	i	i	-2	i	i	-11	x	x
CC(Sc1nnc(-c2ccco2)n1C)C(=O)Nc1ccc(N2CCOCC2)cc1 (centres undefined)	x	x	x	x	i	x	x	x
O=C(COC(=O)C1CCN(S(=O)(=O)c2ccc3c(c2)OCCO3)CC1)Nc1ccc(C(F)(F)F)cc1	i	i	16	i	i	9	x	x
COc1ccc(-c2nc(CS(=O)CC(=O)NC3CCCCC3)c(C)o2)cc1 (centres undefined)	i	i	3	i	i	17	x	x

Screening results (PubChem BioAssay)
